The record followed here is PubChem BioAssay AID743291 (Broad Institute, 2014).

Potency and affinity values are given separately. A number with no mark means an inactive call.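 Rule for the calls: active = signal drop with fitted half-maximal dose at most twice the top valid dose, active in every repeat; inconclusive = repeats disagree, or flat partial inhibition, or poor fit; inactive = inactive in every repeat, including opposite effects.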

Chain of Caspase-3 (Homo sapiens) (P42574 whole entry, looked up): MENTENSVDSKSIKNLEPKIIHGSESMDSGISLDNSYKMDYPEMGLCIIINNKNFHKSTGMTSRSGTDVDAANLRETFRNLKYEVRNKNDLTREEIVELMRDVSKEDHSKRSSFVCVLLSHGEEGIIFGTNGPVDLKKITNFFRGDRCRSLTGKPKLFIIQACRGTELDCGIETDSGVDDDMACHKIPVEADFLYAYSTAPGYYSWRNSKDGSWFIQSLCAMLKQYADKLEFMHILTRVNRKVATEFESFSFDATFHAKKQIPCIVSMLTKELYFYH

This assay addresses Caspase-3 (Homo sapiens) (UniProt P42574). In words: human caspase-3 protease activity blockade – biochemical, fluorescence, cherry-picked samples, selectivity assay for caspase-6 allosteric inhibitor project, dose response (AID 743291). The following applies: Recombinant caspase-3, Z-DEVD-R110 cleavage fluorescence; series mostly up to 35 µM; activity change, negative = inhibition: at the top concentration.
On to `O=C(COC(=O)c1ccccc1)Nc1ncc([N+](=O)[O-])s1`, for which the “activity change, negative = inhibition” value is 2.71%.
As for `COc1cc(C)c2c(c1C=O)Oc1c(c(C)c(O)c3c1C(O)OC3=O)OC2=O` (stereo not drawn), the figure is 4.05%; as for `COc1ccc(OC)c(Nc2cc3ccccc3c(=O)[nH]2)c1`, -0.092%; as for `COc1ccccc1NC(=O)COC(=O)c1ccc([N+](=O)[O-])s1`, -44.9%.
Then `Nc1ccc(Nc2ccccc2)c(S(=O)(=O)O)c1`, with 1.55%.
As for `CCCCN(C(=O)c1cccc(-n2cccc2)c1)c1c(N)n(Cc2ccccc2)c(=O)[nH]c1=O`, the figure is 0.487%; as for `O=C(C[C@@H]1C[C@H]2c3cc(NC(=O)NC4CCCCC4)ccc3O[C@H]2[C@H](CO)O1)NCc1ccccn1`, 7.7%.
Regarding `CCOc1c(O)ccc(/C=C2\SC(=S)NC2=O)c1[N+](=O)[O-]`, the “activity change, negative = inhibition” value was -3.04%.
Then `C/C(CC(=O)N1CCCC1)=N\NC(=O)c1cc2ccccc2cc1O`, with 0.574%; and `Cc1[nH]nc(S(=O)CC(=O)O)c1[N+](=O)[O-]` (stereo not drawn), with -3.2%.
With `O=C(O)CCc1ccc(-c2ccc(Br)cc2)n1CC(=O)O`, the “activity change, negative = inhibition” value is 3.3%.
As for `COCCn1c2nc(=O)n(-c3ccccc3)c(=O)c-2nc2ccccc21`, the figure is 0.556%.
As for `CCCCN(C(=O)c1cccc(-n2cccc2)c1)c1c(N)n(CCC)c(=O)[nH]c1=O`, the figure is -0.777%; as for `Cc1oc2c(cc(NS(=O)(=O)c3ccc(C(C)C)cc3)c3ccccc32)c1C(=O)O`, 1.41%.
As for `O=C(Nc1ccc2nc3n(c(=O)c2c1)CCCCC3)c1c(F)ccc([N+](=O)[O-])c1F`, the figure is 3.48%.
With `Oc1cc(NCCc2cccnc2)cc2cccnc12`, the “activity change, negative = inhibition” value is -1.7%.
As for `Nc1c(O)cccc1C(=O)O`, the figure is 9.43%; as for `CCCSC1=N/C(=C\c2ccc([N+](=O)[O-])o2)C(=O)S1`, -7.75%; as for `O=c1[nH]c(Nc2ccc(F)cc2)cc2ccccc12`, -1.07%.
Then `NS(=O)(=O)c1ccc(NC(=O)COC(=O)c2ccc([N+](=O)[O-])s2)cc1`, with -0.1%; and `Cc1ccc(S(=O)(=O)Nc2csc(C)c2C(=O)O)cc1`, with -1.28%.
As for `O=C(O)C1Nc2c(Cl)cc(Cl)c(Cl)c2C2C=CCC12` (stereo not drawn), the figure is 6.61%.
In the case of `O=C(c1cccc(-n2cccc2)c1)N1CCN(S(=O)(=O)c2ccccc2)CC1`, the “activity change, negative = inhibition” value is -1.52%.
On to `O=C1NC(=O)C(=Cc2ccccc2[N+](=O)[O-])S1`, for which the “activity change, negative = inhibition” value is 1.62%.
Then `Cn1cnnc1SCC(=O)Nc1ncc([N+](=O)[O-])s1`, with -0.172%; and `O=C(COC(=O)c1ccc([N+](=O)[O-])s1)Nc1cccc(S(=O)(=O)NC2=NCCCCC2)c1`, with 3.37%; and `COc1cc(NCCCCC(C)N)c2nccc(C)c2c1` (stereo not drawn), with 3.62%.
As for `O=c1cc2c(=O)oc3cc(O)c(O)oc3c2c(O)c1O`, the figure is 1.36%; as for `O=c1c(O)cccc2cc(O)c(O)c(O)c12`, -2.98%.
Consider `O=C1CN(C(=O)COC(=O)c2ccc([N+](=O)[O-])s2)c2ccccc2N1`, for which the “activity change, negative = inhibition” value is 3.76%.
As for `CC(C)(C)c1ccc(NC(=O)COC(=O)c2ccc([N+](=O)[O-])s2)cc1`, the figure is -9.48%; as for `COc1cc(-c2ccc(Nc3ccccc3C(=O)O)c(OC)c2)ccc1Nc1ccccc1C(=O)O`, -0.885%.
Then `O=c1[nH]c(Nc2ccccc2Cl)cc2ccccc12`, with -3.15%; and `O=C(O)/C(=C\c1ccc(Cl)c([N+](=O)[O-])c1)c1ccc(S(=O)(=O)N2CCCC2)s1`, with 2.29%; and `COc1cc(NC(=O)COC(=O)c2ccc([N+](=O)[O-])s2)cc(OC)c1OC`, with 4.09%.
Then `COc1cc(NC(C)CCCNC(C)C)c2ncccc2c1OC` (stereo not drawn), with -15.3%; and `Nc1cc2nn(-c3ccccc3)nc2cc1Cl`, with -1.99%; and `Cc1cccc(NC(=O)CNC(=O)c2cccc(-n3cccc3)c2)c1C`, with -9.13%.
